Screens from PubChem.
Only some compounds are listed: those with a hit (about 15% of all), similar ones and a draw of the others.
VP16 counter: counter-screen for ROR gamma inhibitors: Gal4-VP16 reporter; Drosophila S2 Gal4-VP16 UAS-luciferase, luminescence, 20 h; Potency, µM (series often up to 53.6 µM), actives largely listed as inhibitors; hit rate 3.5% among 310,000; AID 2546;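 further: Gal4-VP16 expression switched on by copper sulfate through the metallothionein promoter; nearly all actives have a fitted effect of over 50% in size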
TDP1 cell noCPT: qHTS for Inhibitors of human tyrosyl-DNA phosphodiesterase 1 (TDP1): qHTS in cells in absence of CPT. hit rate 15% among 420,000. Potency, µM (top dose mostly 46.2 µM), usual class: inhibitors. DT40 Tdp1-/- hTDP1 cells, no CPT, ATP luminescence, 48 h. AID 686978, 2013; further: nearly all actives have a fitted effect of over 55% in size
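Seeded 400 DT40-hTDP1 cells/well (vehicle DMSO, no 20 nM CPT); pinned compounds; ≥48 hr at 37 °C; CellTiter-Glo luminescence as viability measure.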
12-LOX inh: blocks human arachidonate 12S-lipoxygenase; Potency, µM (highest dose often 108 µM), usual class: inhibitors; P18054; hit rate 1.1% among 580,000; purified 12hLO, xylenol orange hydroperoxide absorbance; AID 1671190
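Purified human 12hLO at 150 nM in 25 mM Hepes, 0.01% Triton X-100, pH 7.0, preincubated 15 min at room temperature with compound. Reaction started with 40 uM arachidonic acid, 30 min at room temperature. Hydroperoxide measured by Fe-xylenol orange, 573/405 nm absorbance ratio.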
DT40 TDP1 CPT: DT40-hTDP1 cell growth loss with CPT. Potency, µM (titrated, usually from 46.2 µM), usual class: inhibitors. chicken DT40 Tdp1-/-;hTDP1 cells + 20 nM CPT, ATP luminescence, 48 h. hit rate 12% among 420,000. AID 686979; further: nearly all actives have a fitted effect of over 55% in size
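Chicken DT40 Tdp1-/- cells complemented with human TDP1, 400 cells/well, exposed to compounds plus 20 nM camptothecin for at least 48 h at 37 C; viability read as ATP content by CellTiter-Glo luminescence.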
RORgamma inh: blocks mouse ROR gamma transcriptional activity; Drosophila S2 Gal4-RORgamma UAS-luciferase reporter, 20 h; Potency, µM (doses to about 53.6 µM), actives largely listed as inhibitors; hit rate 5.4% among 310,000; AID 2551; further: nearly all actives have a fitted effect of over 60% in size
Target sequence (P51450 whole entry, looked up, the tested form may be a part): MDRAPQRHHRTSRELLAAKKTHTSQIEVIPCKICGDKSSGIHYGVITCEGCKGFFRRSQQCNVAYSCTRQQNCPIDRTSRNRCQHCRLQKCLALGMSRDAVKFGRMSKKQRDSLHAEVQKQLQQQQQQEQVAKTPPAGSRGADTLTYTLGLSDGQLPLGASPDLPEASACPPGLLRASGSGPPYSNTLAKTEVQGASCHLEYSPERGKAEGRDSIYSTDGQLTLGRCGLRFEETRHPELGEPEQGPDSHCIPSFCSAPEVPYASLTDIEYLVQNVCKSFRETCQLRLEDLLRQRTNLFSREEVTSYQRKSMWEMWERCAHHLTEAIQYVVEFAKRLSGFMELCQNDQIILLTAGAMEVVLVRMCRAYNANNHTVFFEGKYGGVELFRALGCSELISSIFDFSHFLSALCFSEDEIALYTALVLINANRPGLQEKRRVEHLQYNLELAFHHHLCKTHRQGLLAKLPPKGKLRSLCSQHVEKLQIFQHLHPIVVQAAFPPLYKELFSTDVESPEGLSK
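Stably transfected Drosophila Schneider cells are the test system, with ROR gamma fused to Gal4 and luciferase under UAS control; luminescence is read after 20 hr of 700 uM copper sulfate induction at ambient temperature.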
ELG1 DNA repair: blocks ELG1-dependent DNA repair in HEK293T cells. Potency, µM (highest dose often 46.1 µM), hits mostly inhibitors. hit rate 2.3% among 330,000. HEK293T ELG1-luciferase reporter, luminescence, 16 h; DNA damage induced by 5-fluorouridine. AID 504467; further: nearly all actives have a fitted effect of over 55% in size
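Overnight (16 hr) co-exposure of 2,000 cells/well to 5-fluorouridine and compound at 37 °C preceded detection. Luciferase was quantified via ONE-Glo luminescence; loss of signal denotes inhibition.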
Each line names hits and unclear results; the compound was inactive in the other large screens. The call rests on the fitted dose curve; in most records, active means well fitted curve in the direction sought with a large enough effect; inconclusive means small, poorly fitted or top-dose-only effect, or another doubt; inactive means no such curve, though single readings can be large; an effect the other way counts as inactive or inconclusive.

CC(=O)Oc1ccc(C(=O)Nc2ccccc2C(=O)Nc2cccc(C(=O)O)c2)cc1	ELG1 DNA repair inconclusive
CC(C(=O)c1ccc(Br)cc1)[n+]1cccc2ccccc21 (configuration not stated)	TDP1 cell noCPT 9.2µM, 12-LOX inh inconclusive, DT40 TDP1 CPT 10.3µM, RORgamma inh inconclusive
CCOc1ccccc1CN1CCCCC12Cc1ccccc1CNC2=O (configuration not stated)	none (no result: VP16 counter, TDP1 cell noCPT, DT40 TDP1 CPT, RORgamma inh, ELG1 DNA repair)
COc1cc(NC(=O)c2cc(-c3cccc(O)c3)on2)cc(OC)c1OC	TDP1 cell noCPT 13µM, DT40 TDP1 CPT inconclusive, ELG1 DNA repair inconclusive
COc1ccccc1NC(=S)NNC(=O)c1c(Cl)c(C)nn1C	VP16 counter inconclusive, TDP1 cell noCPT inconclusive, DT40 TDP1 CPT inconclusive, RORgamma inh 1.6µM, ELG1 DNA repair inconclusive
Cc1ccc(C2SCCN2C(=O)c2cc3ccccc3oc2=O)cc1 (configuration not stated)	none (no result: VP16 counter, TDP1 cell noCPT, DT40 TDP1 CPT, RORgamma inh, ELG1 DNA repair)
Cc1ccc(SCc2nc(-c3ccc(C(=O)NCC(C)c4ccccc4)cc3)oc2C)cc1 (configuration not stated)	TDP1 cell noCPT 6.5µM, 12-LOX inh inconclusive, DT40 TDP1 CPT 8.2µM (no result: VP16 counter, RORgamma inh, ELG1 DNA repair)
CC[C@H]1CN(S(=O)(=O)c2ccc(OC)cc2)CC[C@H]1CC(=O)NCCN1CCOCC1	none (no result: VP16 counter, TDP1 cell noCPT, DT40 TDP1 CPT, RORgamma inh, ELG1 DNA repair)
CC(=O)c1cccc(NC(=O)C(C)Oc2ccc3c(C)cc(=O)oc3c2)c1 (configuration not stated)	none (no result: VP16 counter, TDP1 cell noCPT, DT40 TDP1 CPT, RORgamma inh, ELG1 DNA repair)
CCSc1nsc(NC(=O)Nc2ccc(F)cc2F)n1	VP16 counter inconclusive, TDP1 cell noCPT 4.61µM, DT40 TDP1 CPT 4.61µM, RORgamma inh inconclusive, ELG1 DNA repair inconclusive (no result: 12-LOX inh)
Cc1ccc(C)c(N(C)C(=O)c2cc3c(=O)[nH]c4ccc(C)cc4c3s2)c1	TDP1 cell noCPT 4.11µM, DT40 TDP1 CPT 16.4µM
O=C(CCc1ccccc1)N1C[C@@H](CO)[C@H](c2ccncc2)C1	none (no result: VP16 counter, TDP1 cell noCPT, DT40 TDP1 CPT, RORgamma inh, ELG1 DNA repair)
CCCNc1c(NC(=O)c2ccccc2OC)c(=O)oc2ccccc12	none (no result: VP16 counter, TDP1 cell noCPT, DT40 TDP1 CPT, RORgamma inh, ELG1 DNA repair)
COc1c(C)cc(C(=O)C2CCCN(Cc3c(C)n(C)n(-c4ccccc4)c3=O)C2)cc1C (configuration not stated)	none
CN(C)C(=O)Cn1c(SCC(=O)NCc2ccc3c(c2)OCO3)nc2ccccc21	none
Cc1cc(C)cc(-n2c(SCC(=O)Nc3cccc(S(=O)(=O)NC4=NCCCCC4)c3)nc3ccccc3c2=O)c1	TDP1 cell noCPT inconclusive, DT40 TDP1 CPT 18µM
Cc1c(Cl)cccc1NC(=O)C(=O)NCC(c1cccnc1)N1CCN(c2ccccc2)CC1 (configuration not stated)	TDP1 cell noCPT 21µM, DT40 TDP1 CPT 16µM (no result: VP16 counter, RORgamma inh, ELG1 DNA repair)
CCS(=O)(=O)n1nc(-c2ccco2)nc1NCc1ccc(C(C)C)cc1	TDP1 cell noCPT 16.4µM, DT40 TDP1 CPT inconclusive (no result: VP16 counter, RORgamma inh, ELG1 DNA repair)
COc1ccc(/C=C/CN2CCCC(CCC(=O)NCc3ccc(F)c(F)c3)C2)cc1 (configuration not stated)	TDP1 cell noCPT 16.4µM, DT40 TDP1 CPT inconclusive
O=Cc1cccc(OCc2ccc(Cl)c(Cl)c2)c1	none (no result: VP16 counter, TDP1 cell noCPT, DT40 TDP1 CPT, RORgamma inh, ELG1 DNA repair)
CCN1C(=NCCc2ccccn2)N[C@@H](c2cccc(C(F)(F)F)c2)C(C(=O)OC)=C1C	TDP1 cell noCPT 16µM, DT40 TDP1 CPT 11µM
NC(=O)c1ccc(CNC(=O)c2nccnc2N)cc1	none (no result: VP16 counter, TDP1 cell noCPT, DT40 TDP1 CPT, RORgamma inh, ELG1 DNA repair)
CC1(OC(=O)CCc2ccccc2)C(=O)C=C2C=C(c3ccc(C#N)cc3)N(Cc3ccco3)C=C2C1=O (configuration not stated)	TDP1 cell noCPT inconclusive, 12-LOX inh inconclusive, DT40 TDP1 CPT inconclusive
CC1CC(C)(C)CC2(C1)NC(=O)N(CC(=O)N1CCN(S(=O)(=O)c3cccc(Cl)c3Cl)CC1)C2=O (configuration not stated)	TDP1 cell noCPT inconclusive, 12-LOX inh inconclusive, DT40 TDP1 CPT 18.4µM (no result: VP16 counter, RORgamma inh, ELG1 DNA repair)
